# Source: PubChem BioAssay
# JMJD2A Tudor inh = qHTS Assay for Inhibitors of JMJD2A-Tudor Domain; Lysine-specific demethylase 4A (Homo sapiens), O75164; AlphaScreen JMJD2A-Tudor / H3K4me3 peptide binding; Potency, µM (highest dose often 114 µM), for the others: top-dose activity change, negative = inhibition, hits mostly inhibitors; 390,000 tested, 4.4% active; AID 504339, 2011; also: % is scaled to controls: 0 for no effect and ±100 for the full control effect; nearly all actives have a fitted effect of over 50% in size
# HP1b binding inh = HTS for Inhibitors of HP1-beta Chromodomain Interactions with Methylated Histone Tails. Potency, µM (top dose mostly 114 µM), inactives show top-dose activity change, negative = inhibition, usual class: inhibitors. AID 540317, 2011. Chromobox protein homolog 1 (Homo sapiens), P83916. 390,000 tested, 0.56% active. AlphaScreen HP1-beta / biotin-H3K9me3 peptide binding; also: nearly all actives have a fitted effect of over 70% in size
#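 AlphaScreen: HP1-beta (50 nM) preformed 30 min with biotin-H3(1-18)K9me3 peptide (50 nM) in PBS pH 7.4, 0.01% Tween-20. Compound added for 30 min at RT, then streptavidin donor/nickel chelate acceptor beads (10 ug/mL) for 30 min.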
# G9a inh = qHTS Assay for Inhibitors of Histone Lysine Methyltransferase G9a; 350,000 tested, 8.8% active; Histone-lysine N-methyltransferase EHMT2 (Homo sapiens), Q96KQ7; Potency, µM (highest dose often 102 µM), without a hit: at the highest dose activity, negative = inhibition, most hits filed as inhibitors; AID 504332, 2011; G9a H3K9 monomethylation, AlphaScreen, 2 h; also: % is scaled to controls: 0 for no effect and ±100 for the full control effect; nearly all actives have a fitted effect of over 75% in size
#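 Enzyme 20 nM + cpd, 15 min RT; add b-H3K9 pep 500 nM / SAM 20 uM; 2 h RT; anti-H3K9me1 Ab 0.5 ug/mL + SA donor / anti-rabbit acceptor beads 20 ug/mL each, 10 min; AlphaScreen read.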
# BAZ2B block = qHTS Assay for Inhibitors of BAZ2B | Bromodomain adjacent to zinc finger domain protein 2B (Homo sapiens), Q9UIF8 | AlphaScreen BAZ2B-H3K14Ac peptide displacement | Potency, µM (doses to about 114 µM), for the others: at the highest dose activity change, negative = inhibition, hits mostly inhibitors | 360,000 tested, 4.4% active; also: % is scaled to controls: 0 for no effect and ±100 for the full control effect; nearly all actives have a fitted effect of over 60% in size
#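 AlphaScreen displacement: compounds (up to 110uM) incubated 30 min at room temperature with a preformed 50 nM BAZ2B/50 nM biotinylated H3K14Ac peptide complex in PBS pH 7.4 with Tween-20. Donor and acceptor beads at 10 ug/mL final added, 20 min light-protected before reading.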
# Sfp inh = qHTS Assay for Inhibitors of Bacillus subtilis Sfp phosphopantetheinyl transferase (PPTase). 4'-phosphopantetheinyl transferase ffp (Bacillus subtilis), Q9F4F7. Biochemical Sfp PPTase activity, qHTS. Potency, µM, inactives show largest response in the series, negative = inhibition, usual class: inhibitors. 310,000 tested, 3.5% active;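 also: the enzyme is Sfp with the accession as filed and its product quenches rhodamine fluorescence; 0% = enzyme reaction without inhibitor and -100% = no enzyme wells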
#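 Step 1, compound plus 15 nM Sfp-PPTase, 15 min, room temperature. Step 2, add rhodamine-CoA (5 uM) and BHQ-2-YbbR (12.5 uM). Step 3, read 525/598 nm fluorescence at 0 and 30 min.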
# Starred values were filed as active, the others as inactive; ? = inconclusive; · = no result shown; [ ] = dose if it differs, or a comment. Sampled rows, rich in hits. Any-hit rate of the full collection: about 12%. Calls follow the shape of the dose curve; as a rule, active = well fitted curve in the direction sought with a large enough effect; inconclusive = small, poorly fitted or top-dose-only effect, or another doubt; inactive = no such curve, though single readings can be large; an effect the other way counts as inactive or inconclusive. Potency is read from the fitted curve at half-maximal effect.
SMILES,JMJD2A Tudor inh,HP1b binding inh,G9a inh,BAZ2B block,Sfp inh
COc1ccc(CNC(=S)Nc2cccc(Cl)c2)cc1,-12.8%,65.3%,·,·,·
COc1cc(NS(=O)(=O)c2ccc(C)cc2C)cc(OC)c1OC,-5.6%,28.9%,79.4µM*,?,-3.4%
COc1ccc2nc(N(CCN(C)C)C(=O)c3ccc4c(c3)OCCO4)sc2c1,-31.9%,7.5%,·,?,6.5%
COc1cc2c(cc1OC)C(c1ccc(C(F)(F)F)cc1)CC(=O)N2 (stereo not given),-22.7%,47.6%,·,6.0%,9.3%
Clc1ccc(N=NN2CCOCC2)cc1,2.0%,26.4%,50.1µM*,6.6%,14.5%
CC(=O)Nc1ccc(NC(=O)C(C)OC(=O)CCC2CCCC2)cc1 (stereo not given),-10.5%,12.6%,35.5µM*,2.9%,·
Cn1cc(Br)c(C(=O)Nc2sc3c(c2C#N)CCC3)n1,-23.7%,-16.2%,35.5µM*,-0.4%,-21.4%
CCc1ccc(OCCCCN(C)Cc2ccccc2)cc1,14.1µM*,?,·,?,-8.5%
Brc1csc2ncccc12,6.6%,6.8%,-19.1%,-6.5%,9.5%
O=C(CCCc1ccccc1)NC1CC(=O)N(c2cccc(F)c2)C1 (stereo not given),-1.6%,54.5%,3.7%[59 µM],-15.2%,·
COc1cccc(-n2c(=O)c3sccc3n(CC(=O)NCC3CCCO3)c2=O)c1 (stereo not given),2.3%,31.8%,-35.6%,-30.5%,12.9%
Cc1ccc(Cn2cc(S(=O)(=O)c3ccc(C(C)C)cc3)c(=O)c3cc4c(cc32)OCO4)cc1,-30.8%,8.7%,44.7µM*,-0.8%,?
S=C1CCSc2ccc(Cl)cc2N1,-4.8%,38.0%,5.5%[59 µM],-1.4%,12.0%
O=C(CSc1ncccn1)N1CCCc2ccccc21,2.4%,22.5%,1.1%[59 µM],-13.6%,20.3%
C=CCSc1nc2sc3c(c2c(=O)[nH]1)CC(C)(C)OC3,-3.4%,36.7%,·,·,·
CN(C)NC(=S)NC(=O)C12CC3CC(CC(C3)C1)C2,?,10.0%,-41.8%,?,?
COc1ccc(NC(=S)N2CCN(Cc3cccc(F)c3)CC2)c(OC)c1,-8.1%[57.1 µM],7.9%,·,?,4.7%
Cc1cccc(-n2ccc(=O)c(C(=O)O)n2)c1,-12.1%,48.8%,18.6%,-10.6%,9.5%
COc1cc(C(=O)N/C(=C\c2cn(C)c3ccccc23)C(=O)NCCN2CCOCC2)cc(OC)c1OC,-27.6%,27.5%,·,-22.8%,-8.5%
CCOC(=O)c1c(C)c(C(=O)NCc2ccc(OC)cc2)c(C)n1C,-15.5%,-5.0%,-4.8%,-29.4%,-9.4%
CCOc1ccc(/C=C2\NC(=S)NC2=O)cc1,-19.1%[11.4 µM],29.6%,44.7µM*,-11.1%,13.9%
COc1ccc(NC2CCCN(C(=O)CSc3ccncc3)C2)cc1 (stereo not given),-25.5%,-6.5%,39.8µM*,50.1µM*,?
CCOc1ccc(N(CC(=O)O)S(=O)(=O)c2cccnc2)cc1,-16.2%,46.3%,79.4µM*,5.3%,15.2%
CCNc1oc(-c2ccc(OC)cc2)nc1S(=O)(=O)c1ccc(Br)cc1,-19.4%,29.0%,56.2µM*,-5.4%,3.3%
O=C(Cn1cc(C(=O)C(F)(F)F)c2cc(Br)ccc21)N1CCOCC1,-10.3%,17.0%,-20.1%,-18.1%,22.6%
COc1ccc(NC2CCCN(Cc3cccc4cnccc34)C2)cc1OC (stereo not given),?,-1.5%,?,?,5.2%
